Measurements reported in PubChem BioAssay AID1964107 (National Center for Advancing Translational Sciences (NCATS), 2024).
About 360 (1.2%) of roughly 31,000 compounds were called active. About 8% were inconclusive and are not listed. Shown is part of a subset that was picked to be rich in actives. Entries that show only a call come without a potency. A number with no mark means an inactive call. The call rests on the fitted dose curve.

target: Polyprotein P1234 (Chikungunya virus (strain S27-African prototype)) (UniProt Q8JUX6); assay: Primary qHTS for inhibitors of NSP2Pro chikungunya virus (CHIKV); conditions: FRET peptide cleavage, fluorescence 1 h; series mostly up to 24.9 µM; further: nearly all actives have a fitted effect of over 60% in size
Outline: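 Enzyme 150 nM, substrate 2.5 uM (both final); Tris-HCl 10 mM pH 8.0 + 0.01% Tween 20; cpd up to 25 uM, 7 pts; 15 min preinc., 1 h RT; fluorescence ex 525/em 598.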
Potency means the concentration at half of the fitted maximal effect.

Chain of Polyprotein P1234 (Chikungunya virus (strain S27-African prototype)) (Q8JUX6 whole entry, looked up): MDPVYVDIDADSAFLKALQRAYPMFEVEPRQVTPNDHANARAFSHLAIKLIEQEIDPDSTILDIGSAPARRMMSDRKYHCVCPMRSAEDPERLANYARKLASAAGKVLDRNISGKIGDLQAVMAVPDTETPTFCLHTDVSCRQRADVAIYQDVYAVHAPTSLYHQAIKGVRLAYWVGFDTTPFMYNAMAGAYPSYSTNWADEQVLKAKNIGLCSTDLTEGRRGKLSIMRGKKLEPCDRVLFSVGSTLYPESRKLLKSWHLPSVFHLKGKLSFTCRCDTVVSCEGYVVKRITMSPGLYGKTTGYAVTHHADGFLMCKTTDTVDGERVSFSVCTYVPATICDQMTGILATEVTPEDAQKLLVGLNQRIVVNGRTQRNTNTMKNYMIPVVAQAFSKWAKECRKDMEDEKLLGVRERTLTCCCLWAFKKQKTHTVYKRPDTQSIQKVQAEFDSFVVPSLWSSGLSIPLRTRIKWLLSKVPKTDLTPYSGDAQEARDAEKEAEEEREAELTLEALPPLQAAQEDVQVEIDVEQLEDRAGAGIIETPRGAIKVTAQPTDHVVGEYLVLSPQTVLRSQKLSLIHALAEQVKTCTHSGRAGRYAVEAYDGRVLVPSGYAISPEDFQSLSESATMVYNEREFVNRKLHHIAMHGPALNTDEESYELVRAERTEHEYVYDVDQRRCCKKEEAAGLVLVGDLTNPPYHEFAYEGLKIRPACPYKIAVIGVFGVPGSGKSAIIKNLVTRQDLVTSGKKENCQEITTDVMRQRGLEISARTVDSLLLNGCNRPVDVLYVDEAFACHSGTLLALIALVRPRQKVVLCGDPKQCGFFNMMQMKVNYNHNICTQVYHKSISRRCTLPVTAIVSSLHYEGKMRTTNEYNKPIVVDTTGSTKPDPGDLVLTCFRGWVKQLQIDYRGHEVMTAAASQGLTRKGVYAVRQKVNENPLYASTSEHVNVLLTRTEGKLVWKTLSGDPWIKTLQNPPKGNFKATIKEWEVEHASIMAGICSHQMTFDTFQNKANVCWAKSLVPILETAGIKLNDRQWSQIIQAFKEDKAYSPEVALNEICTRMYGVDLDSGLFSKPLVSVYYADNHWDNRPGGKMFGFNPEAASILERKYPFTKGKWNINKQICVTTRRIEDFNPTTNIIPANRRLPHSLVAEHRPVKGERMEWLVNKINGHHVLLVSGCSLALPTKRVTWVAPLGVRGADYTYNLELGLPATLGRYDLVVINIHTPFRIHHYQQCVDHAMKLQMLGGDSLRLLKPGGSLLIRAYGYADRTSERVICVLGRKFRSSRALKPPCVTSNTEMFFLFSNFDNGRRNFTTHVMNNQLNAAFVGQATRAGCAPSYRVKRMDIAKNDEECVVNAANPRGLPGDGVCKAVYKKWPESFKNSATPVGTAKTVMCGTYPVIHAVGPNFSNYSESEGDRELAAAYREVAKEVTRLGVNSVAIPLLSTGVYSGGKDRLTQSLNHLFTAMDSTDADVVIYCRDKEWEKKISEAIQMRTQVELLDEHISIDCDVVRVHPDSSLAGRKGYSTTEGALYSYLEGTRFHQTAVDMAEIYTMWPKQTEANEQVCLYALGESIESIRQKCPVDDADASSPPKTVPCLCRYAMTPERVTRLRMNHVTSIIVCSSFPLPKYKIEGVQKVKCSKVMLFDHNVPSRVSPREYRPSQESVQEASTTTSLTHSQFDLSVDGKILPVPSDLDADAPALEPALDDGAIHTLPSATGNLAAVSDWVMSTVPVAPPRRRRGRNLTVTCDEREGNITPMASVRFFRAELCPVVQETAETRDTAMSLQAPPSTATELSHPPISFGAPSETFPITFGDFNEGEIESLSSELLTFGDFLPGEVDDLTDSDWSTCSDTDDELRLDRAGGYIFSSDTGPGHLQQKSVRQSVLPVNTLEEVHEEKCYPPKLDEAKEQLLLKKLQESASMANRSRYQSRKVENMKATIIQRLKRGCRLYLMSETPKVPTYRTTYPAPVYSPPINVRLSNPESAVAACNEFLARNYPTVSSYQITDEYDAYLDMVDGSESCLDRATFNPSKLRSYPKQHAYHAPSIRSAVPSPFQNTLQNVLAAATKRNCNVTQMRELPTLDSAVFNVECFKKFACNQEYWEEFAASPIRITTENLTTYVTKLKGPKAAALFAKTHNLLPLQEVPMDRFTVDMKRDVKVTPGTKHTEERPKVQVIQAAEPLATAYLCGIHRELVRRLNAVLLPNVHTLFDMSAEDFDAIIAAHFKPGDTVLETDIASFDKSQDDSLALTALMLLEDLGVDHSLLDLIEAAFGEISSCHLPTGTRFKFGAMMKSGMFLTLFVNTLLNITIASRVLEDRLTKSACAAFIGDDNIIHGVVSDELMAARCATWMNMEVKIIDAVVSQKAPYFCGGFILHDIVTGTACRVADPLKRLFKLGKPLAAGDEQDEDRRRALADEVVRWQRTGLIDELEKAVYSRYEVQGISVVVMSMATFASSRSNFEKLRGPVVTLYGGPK

Structure (SMILES)	Potency	activity change, negative = inhibition
COc1ccc(CCNS(=O)(=O)c2cc(-c3cc(C)no3)ccc2C)cc1OC	inactive	–
CC1CCC2(C)C(CC(O)C(O)C23CO3)C1(C)CCC1=CC(O)OC1=O (stereo not given)	inactive	–
Cc1ccc(-c2ccccc2CN2CCN([S+](=O)([O-])c3cccc(C(F)(F)F)c3)CC2)cc1Cl	inactive	–
CCc1noc(-c2cn(C3CCN(C(=O)C4(c5ccccc5)CC4)C3)nn2)n1 (stereo not given)	inactive	–
COc1ccc(-c2nc(S(=O)(=O)c3ccccc3)c(N3CCCCC3)o2)cc1	11.2 µM (active)	–
COc1ccc(OC)c(NC(=O)CSC2=Nc3ccccc3C3=NC(CC(=O)NCCc4ccccc4)C(=O)N23)c1 (stereo not given)	inactive	–
NC(=O)c1noc([C@H](CCCC2CCCCC2)CC(=O)NO)n1	inactive	–
CCOC(=O)c1cccc(NC(=O)Cn2cnc3nc4c(cc3c2=O)CCCC4)c1	inactive	–
COc1cccc(CNc2ccc(S(=O)(=O)Nc3cc(C)on3)cc2)c1O	inactive	–
COc1ccccc1-c1nnc2n1N=C(c1ccc(OC(F)F)c(OCC3CC3)c1)CS2	inactive	–
COc1ccccc1CC(=O)N1CCc2c(nc3cc(-c4ccccc4Cl)[nH]n3c2=O)C1	inactive	–
COc1ccc(C2=Nn3c(nnc3-c3ccccc3OC)SC2)cc1OC1CCCC1	inactive	–
O=C(CSc1nccn1C1CCCC1)Nc1cc(C(F)(F)F)ccc1Cl	inactive	–
COC(=O)CC[C@@H](C)C1CCC2C3CCC4C[C@H](OC(C)=O)CCC4(C)C3C[C@H](O)C21C (stereo not given in full)	inactive	–
CCOCCOC1CCN(S(=O)(=O)c2ccc(OC)cc2)CC1	inactive	–
O=C(Nc1nc(-c2ccccc2)cs1)c1ccncc1NS(=O)(=O)c1ccc(-c2ccccc2)cc1	inactive	–
Cc1ccc(C(=O)NC2CCN(C#N)CC2)cc1	inactive	–
CCC(C)C(=O)O[C@H]1[C@@H](OC(=O)c2ccoc2)C[C@](C)(O)[C@]23OC(C)(C)[C@H](C[C@H](OC(=O)c4ccoc4)[C@]12COC(C)=O)[C@H]3OC(C)=O (stereo not given in full)	–	-3.85% [at 10 µM]
COc1ccccc1CNC(=O)CN1CCCC(CO)(CC2CC2)C1 (stereo not given)	inactive	–
CC12CCC(O)CC1=CCC1C2CCC2(C)C(c3cccnc3)=CCC12 (stereo not given)	inactive	–
Cc1nc(C)c(-c2ccc3ncnc(NCc4ncc[nH]4)c3c2)s1	inactive	–
O=C(CSc1oc(-c2ccc(F)cc2)nc1S(=O)(=O)c1ccc(Br)cc1)NC1CCCCC1	inactive	–
CCOc1ccc(N(Cc2ccccc2)C(=O)c2nc(S(C)(=O)=O)ncc2Cl)cc1	5.01 µM (active)	–
C[C@@H]1O[C@@H](O[C@@H]2[C@@H](O)[C@H](O[C@@H]3[C@@H](O)[C@@H](O)[C@H](O[C@H]4[C@H](OC(=O)[C@]56CCC(C)(C)C[C@H]5C5=CCC7[C@@]8(C)C[C@H](O)[C@H](O[C@@H]9O[C@@H](C)[C@H](O)[C@@H](O)[C@H]9O)[C@@](C)(CO)C8CC[C@@]7(C)[C@]5(C)C[C@H]6O)O[C@H](C)[C@H](O)[C@@H]4O)O[C@H]3C)OC[C@H]2O)[C@H](O)[C@H](O)[C@H]1O (stereo not given in full)	–	10.2% [at 5.1 µM]
CC(C)Nc1ncc(C(=O)NC2CCCN(CCc3ccccc3)C2)cn1 (stereo not given)	inactive	–
CCOc1ccc(CCNC(=O)C2=C(C)C(=O)OC23CCC(C)CC3)cc1OCC (stereo not given)	inactive	–
CCc1ccc(C(=O)CC2(O)C(=O)N(CCc3ccccc3)c3ccc(Br)cc32)cc1 (stereo not given)	inactive	–
COc1cccc(Nc2ccc(N3CCN(C(C)=O)CC3)cc2)c1OC	inactive	–

Structure (SMILES)	Potency	activity change, negative = inhibition
COc1ccc(NC(=O)Cn2c(=O)n(CCC(C)C)c(=O)c3cccnc32)cc1Cl	inactive	–
O=S(=O)(NCCc1noc(-c2ccccc2)n1)c1ccc2c(c1)OCCO2	inactive	–
Cc1cccc(OCCCC(=O)Nc2sc3c(c2C(N)=O)CCC(C)C3)c1 (stereo not given)	inactive	–
COc1cc(OC)cc(C(=O)NCCc2csc3nc(-c4ccccc4F)nn23)c1	inactive	–
CCOc1ccc(CCNC(=O)c2c(C)oc3ncn(C)c(=O)c23)cc1	inactive	–
O=C(c1nc(-c2ccsc2)c2cnccn12)N1CCCC1	inactive	–
CCOc1ccc(NC(=O)c2c(NC(=O)Cc3ccccc3)sc3c2CCC(C)C3)cc1 (stereo not given)	3.38 µM (active)	–
O=C(Nc1cc(C(F)(F)F)ccc1Cl)c1ccc2c(c1)CCN2S(=O)(=O)c1ccccc1	inactive	–
COc1ccc(CCNC(=O)C(=O)NCC(c2ccco2)S(=O)(=O)c2cccs2)cc1OC (stereo not given)	inactive	–
COCC(=O)N(C[C@H]1O[C@@H](CC(=O)NC2CC2)[C@H](O)[C@@H]1O)C[C@H]1O[C@@H](CC(=O)NC2CC2)[C@H](O)[C@@H]1O	inactive	–
COc1cccc(-c2nc(S(=O)(=O)c3ccc(C)cc3)c(NCc3ccccc3)o2)c1	inactive	–
COC(=O)c1c(NC(=O)CCCOc2ccccc2)sc2c1CCC(C)C2 (stereo not given)	inactive	–
CCOC(=O)c1ccc(NC(=O)c2c(NCc3cccc(OC)c3)sc3c2CCC3)cc1	inactive	–
COc1cccc(-c2cc(C(=O)N3CCN(c4ncccn4)CC3)c3cnn(C)c3n2)c1	inactive	–
O=S(=O)(c1ccc2c(c1)OCCCO2)N1CCN(S(=O)(=O)c2c(F)cccc2F)CC1	inactive	–
COCc1nc(C2CC(N)C2)cc(N2CCC(Cn3cccn3)CC2)n1 (stereo not given)	inactive	–
CN(C(=O)c1ccc2c(c1)N(Cc1cccc(Cl)c1)C(=O)c1ccccc1S2=O)C1CCCCC1 (stereo not given)	inactive	–
CN1CCCN(C(=O)CN2CC3CC(C2)[C@H]2CCCC(=O)N2C3)CC1 (stereo not given in full)	inactive	–
Cn1c(C(=O)N2CCC(C(=O)N3CCN(c4ccccc4)CC3)CC2)cc2sccc21	inactive	–
N#Cc1ccc(NCCNCC(=O)N2CCCC2C#N)nc1 (stereo not given)	inactive	–
CCc1ccc(NC(=O)C(=O)NNC(=O)Cc2ccc(Cl)c(Cl)c2)cc1	inactive	–
COc1cccc(CNCCSc2nnnn2C)c1OCc1ccccc1Cl	inactive	–
O=C(Nc1cc(-c2ccccc2)nn1-c1ccccc1F)c1ccc([N+](=O)[O-])cc1	inactive	–
COc1ncccc1-c1cc(-c2cn[nH]c2)c2cncn2c1	inactive	–
CCC(CC)c1nn2cc(-c3ccccc3)nc2s1	inactive	–
COc1ccc(Cl)cc1S(=O)(=O)N1CCC(c2ccncc2)CC1	inactive	–
CCC(CC)[C@H](NC(C)=O)[C@@H]1[C@H](O)[C@@H](C(=O)O)C[C@H]1N=C(N)N	–	-4.24% [at 0.199 µM]
